Source: PubChem BioAssay AID1159580 (chemical genetic matrix, 2015)
Out of some 5,500 compounds screened, about 2,000 (36%) were called active. About 18% were inconclusive and are not listed. The list shows a part of the results. Unmarked numbers belong to inactive results. Cut-off read from the data, not from the text of the source: active = normalized growth mostly below about 0.91 (no sharp cut-off); inconclusive = no clear call, values can overlap the other calls; inactive = mostly above about 0.92.

Assay: chemical genetic growth profiling, strain panel (AID 1159580);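 note: tested at 20 µM; growth read once vehicle control cultures reached saturation at 30 °C; 1 = growth at the plate median or of vehicle wells; lower values mean less growth of the strain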
Settings: S. cerevisiae deletion strains, growth OD
[1] = locus YAR019C, strain CDC15, stronger effect = lower value
[2] = locus YBL105C, strain PKC1, stronger effect = lower value
[3] = locus YBR135W, strain CKS1, stronger effect = lower value
[4] = locus YBR136W, strain MEC1, stronger effect = lower value
[5] = locus YBR160W, strain CDC28, stronger effect = lower value
[6] = locus YDL017W, strain CDC7, stronger effect = lower value
[7] = locus YDL028C, strain MPS1, stronger effect = lower value
[8] = locus YDL101C, strain DUN1, stronger effect = lower value
[9] = locus YDL108W, strain KIN28, stronger effect = lower value
[10] = locus YDL214C, strain PRR2, stronger effect = lower value
[11] = locus YDR052C, strain DBF4, stronger effect = lower value
[12] = locus YDR054C, strain cdc34, stronger effect = lower value
[13] = locus YDR226W, strain ADK1, stronger effect = lower value
[14] = locus YDR477W, strain SNF1, stronger effect = lower value
[15] = locus YER123W, strain YCK3, stronger effect = lower value
[16] = locus YER133W, strain GLC7, stronger effect = lower value
[17] = locus YFL009W, strain cdc4, stronger effect = lower value
[18] = locus YFL029C, strain CAK1, stronger effect = lower value
[19] = locus YFR003C, strain YPI1, stronger effect = lower value
[20] = locus YFR019W, strain FAB1, stronger effect = lower value
[21] = locus YFR028C, strain CDC14, stronger effect = lower value
[22] = locus YGR040W, strain KSS1, stronger effect = lower value
[23] = locus YGR052W, strain FMP48, stronger effect = lower value
[24] = locus YGR092W, strain DBF2, stronger effect = lower value
[25] = locus YHR079C, strain IRE1, stronger effect = lower value
[26] = locus YHR082C, strain KSP1, stronger effect = lower value
[27] = locus YHR205W, strain SCH9, stronger effect = lower value
[28] = locus YIL147C, strain SLN1, stronger effect = lower value
[29] = locus YJL095W, strain BCK1, stronger effect = lower value
[30] = locus YJL157C, strain FAR1, stronger effect = lower value
[31] = locus YJR016C, strain ILV3, stronger effect = lower value
[32] = locus YJR066W, strain TOR1 (second series), stronger effect = lower value
[33] = locus YJR066W, strain TOR1, stronger effect = lower value
[34] = locus YKL048C, strain ELM1, stronger effect = lower value
[35] = locus YKL067W, strain YNK1, stronger effect = lower value
[36] = locus YKL101W, strain HSL1, stronger effect = lower value
[37] = locus YKL193C, strain SDS22, stronger effect = lower value
[38] = locus YKL203C, strain TOR2, stronger effect = lower value
[39] = locus YLR113W, strain HOG1, stronger effect = lower value
[40] = locus YLR133W, strain CKI1, stronger effect = lower value
[41] = locus YLR403W, strain SFP1, stronger effect = lower value
[42] = locus YML070W, strain DAK1, stronger effect = lower value
[43] = locus YMR001C, strain CDC5, stronger effect = lower value
[44] = locus YMR205C, strain PFK2 (second series), stronger effect = lower value
[45] = locus YMR277W, strain FCP1, stronger effect = lower value
[46] = locus YNL006W, strain LST8, stronger effect = lower value
[47] = locus YNL020C, strain ARK1, stronger effect = lower value
[48] = locus YNL161W, strain CBK1, stronger effect = lower value
[49] = locus YNL183C, strain NPR1, stronger effect = lower value
[50] = locus YNL207W, strain RIO2, stronger effect = lower value
[51] = locus YNL222W, strain SSU72, stronger effect = lower value
[52] = locus YNL307C, strain MCK1 (second series), stronger effect = lower value
[53] = locus YOL078W, strain AVO1, stronger effect = lower value
[54] = locus YOL136C, strain PFK27, stronger effect = lower value
[55] = locus YOR061W, strain CKA2, stronger effect = lower value
[56] = locus YOR119C, strain RIO1, stronger effect = lower value
[57] = locus YOR231W, strain MKK1, stronger effect = lower value
[58] = locus YOR329C, strain SCD5, stronger effect = lower value
[59] = locus YPL031C, strain PHO85, stronger effect = lower value
[60] = locus YPL153C, strain RAD53, stronger effect = lower value
[61] = locus YPL204W, strain HRR25, stronger effect = lower value
[62] = locus YPL209C, strain IPL1, stronger effect = lower value
[63] = locus YPL256C, strain CLN2, stronger effect = lower value
[64] = locus YPR025C, strain CCL1, stronger effect = lower value
[65] = locus YPR111W, strain DBF20, stronger effect = lower value
[66] = strain NNK1, stronger effect = lower value
[67] = strain TSCII, stronger effect = lower value

SMILES: C#CCSC1=NNC(c2ccccn2)S1 (stereo not drawn)
- normalized growth [1]: 0.583 (active)
- normalized growth [2]: 0.945
- normalized growth [3]: 0.928
- normalized growth [4]: 0.924
- normalized growth [5]: 0.932
- normalized growth [6]: 0.947
- normalized growth [7]: 0.917
- normalized growth [8]: 0.45 (active)
- normalized growth [9]: 0.932
- normalized growth [10]: 0.163 (active)
- normalized growth [11]: 0.94
- normalized growth [12]: 0.531 (active)
- normalized growth [13]: 0.975
- normalized growth [14]: 0.136 (active)
- normalized growth [15]: 0.125 (active)
- normalized growth [16]: 0.162 (active)
- normalized growth [17]: 0.573 (active)
- normalized growth [18]: 0.517 (active)
- normalized growth [19]: 0.957
- normalized growth [20]: 0.111 (active)
- normalized growth [21]: 0.763 (active)
- normalized growth [22]: 0.176 (active)
- normalized growth [23]: 0.175 (active)
- normalized growth [24]: 0.119 (active)
- normalized growth (locus YHR030C, strain SLT2, stronger effect = lower value): 0.135 (active)
- normalized growth [25]: 0.122 (active)
- normalized growth [26]: 0.21 (active)
- normalized growth [27]: 0.123 (active)
- normalized growth [28]: 0.932
- normalized growth [29]: 0.129 (active)
- normalized growth [30]: 0.119 (active)
- normalized growth [31]: 0.596 (active)
- normalized growth [32]: 0.124 (active)
- normalized growth [33]: 0.172 (active)
- normalized growth [34]: 0.262 (active)
- normalized growth [35]: 0.137 (active)
- normalized growth [36]: 0.173 (active)
- normalized growth [37]: 0.618 (active)
- normalized growth [38]: 0.153 (active)
- normalized growth [39]: 0.225 (active)
- normalized growth [40]: 0.152 (active)
- normalized growth [41]: 0.045 (active)
- normalized growth [42]: 0.12 (active)
- normalized growth [43]: 0.821 (active)
- normalized growth [44]: 0.167 (active)
- normalized growth [45]: 0.481 (active)
- normalized growth [46]: 0.892 (active)
- normalized growth [47]: 0.137 (active)
- normalized growth [48]: 0.738 (active)
- normalized growth [49]: 0.171 (active)
- normalized growth [50]: 0.811 (active)
- normalized growth [51]: 0.635 (active)
- normalized growth [52]: 0.151 (active)
- normalized growth [53]: 0.527 (active)
- normalized growth [54]: 0.13 (active)
- normalized growth [55]: 0.183 (active)
- normalized growth [56]: 0.139 (active)
- normalized growth [57]: 0.149 (active)
- normalized growth [58]: 0.855 (active)
- normalized growth [59]: 0.162 (active)
- normalized growth [60]: 0.126 (active)
- normalized growth [61]: 0.141 (active)
- normalized growth [62]: 0.951
- normalized growth [63]: 0.149 (active)
- normalized growth [64]: 0.931
- normalized growth [65]: 0.928
- normalized growth [66]: 0.408 (active)
- normalized growth [67]: 0.541 (active)

SMILES: O=C(CSC1=NNC(c2ccccn2)S1)Nc1ccccc1 (stereo not drawn)
- normalized growth [1]: 1
- normalized growth [2]: 0.998
- normalized growth [3]: 0.994
- normalized growth [4]: 1
- normalized growth [5]: 1
- normalized growth [6]: 1.01
- normalized growth [7]: 0.998
- normalized growth [8]: 0.997
- normalized growth [9]: 1
- normalized growth (locus YDL132W, strain cdc53, stronger effect = lower value): 0.995
- normalized growth [10]: 0.984
- normalized growth [11]: 0.994
- normalized growth [12]: 1
- normalized growth [13]: 1
- normalized growth [14]: 0.971
- normalized growth [15]: 0.951
- normalized growth [16]: 0.962
- normalized growth [17]: 1
- normalized growth [18]: 0.998
- normalized growth [19]: 1.01
- normalized growth [20]: 0.966
- normalized growth [21]: 1
- normalized growth [22]: 0.976
- normalized growth [23]: 1.08
- normalized growth [24]: 0.929
- normalized growth [25]: 1.08
- normalized growth [26]: 1.27
- normalized growth [27]: 0.97
- normalized growth [28]: 1
- normalized growth [29]: 1.08
- normalized growth (locus YJL128C, strain PBS2, stronger effect = lower value): 0.976
- normalized growth [30]: 0.934
- normalized growth [31]: 1
- normalized growth [32]: 0.942
- normalized growth [33]: 1.27
- normalized growth [34]: 0.949
- normalized growth [35]: 0.987
- normalized growth [36]: 0.981
- normalized growth [37]: 0.997
- normalized growth [38]: 1.03
- normalized growth [39]: 1.06
- normalized growth [40]: 0.933
- normalized growth [41]: 0.92
- normalized growth [42]: 0.966
- normalized growth [43]: 1
- normalized growth [44]: 0.955
- normalized growth [45]: 1
- normalized growth [46]: 1.02
- normalized growth [47]: 0.936
- normalized growth [48]: 0.999
- normalized growth [49]: 1.01
- normalized growth [50]: 0.995
- normalized growth [51]: 1
- normalized growth [52]: 0.949
- normalized growth [53]: 0.995
- normalized growth [54]: 0.967
- normalized growth [55]: 0.96
- normalized growth [56]: 0.973
- normalized growth [57]: 1.11
- normalized growth [58]: 1
- normalized growth [59]: 0.973
- normalized growth [60]: 0.955
- normalized growth [61]: 0.923
- normalized growth [62]: 1
- normalized growth [63]: 1.03
- normalized growth [64]: 0.999
- normalized growth (locus YPR106W, strain ISR1, stronger effect = lower value): 1.01
- normalized growth [65]: 1.01
- normalized growth [66]: 0.995
- normalized growth [67]: 0.996
